Gal4-VP16 FLuc: inhibits Gal4-VP16 luciferase reporter, ROR gamma counter-screen | Drosophila S2 Gal4-VP16 UAS-luciferase, luminescence, 20 h | Potency, µM (titrated, usually from 53.6 µM), without a hit: top-dose activity, negative = inhibition, actives largely listed as inhibitors | hit rate 3.5% among 310,000 | AID 2546;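 further: Gal4-VP16 expression switched on by copper sulfate through the metallothionein promoter; potency means the concentration at half of the fitted maximal effect; on the % scale 0 is the no-effect control and ±100 the full control effect; nearly all actives have a fitted effect of over 50% in size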
p53 reactivation: mutant p53 re-activation in reporter cells; H1299 p53-A138V BP100-luciferase reporter, luminescence, 24 h; hit rate 0.063% among 320,000; AID 504706; Potency, µM (doses to about 92.2 µM), inactives show at the top dose activity change, positive = activation, most hits filed as activators; further: potency means the concentration at half of the fitted maximal effect; % of control where 0% means no effect; nearly all actives have a fitted effect of over 45% in size
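p53-null H1299 cells stably carrying temperature-sensitive p53-A138V and a BP100-luciferase reporter were pinned with compounds (4-point, 1:5 series) and held 24 hrs at 37 deg C. Luminescence was read 10 min after detection reagent.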
Giardia killer: Giardia lamblia killing | AID 540267 | Giardia lamblia trophozoite viability | activity change, % at 7.66 µM, hits read low | hit rate 0.15% among 340,000; in the data active means activity change below about -80%; inconclusive means between about -30% and that limit;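 further: parasites exposed to compound for two days anaerobically before the ATP read; on the % scale 0 is the no-effect control and ±100 the full control effect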
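Media and compound were dispensed first, then trophozoites at 100 cells/well; plates sat 48 hrs at 37 deg C without oxygen before ATP luminescence reagent was added and read after 15-30 min at room temperature.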
ELG1 repair inh: blocks ELG1-dependent DNA repair in HEK293T cells; HEK293T ELG1-luciferase reporter, luminescence, 16 h; DNA damage induced by 5-fluorouridine; Potency, µM (series often up to 46.1 µM), for inactives: top-dose activity change, negative = inhibition, usual class: inhibitors; hit rate 2.3% among 330,000; AID 504467; further: potency means the concentration at half of the fitted maximal effect; on the % scale 0 is the no-effect control and ±100 the full control effect; nearly all actives have a fitted effect of over 55% in size
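DMSO vehicle served as the neutral condition. Each well held 2,000 cells given 5-fluorouridine plus compound; after 16 hr at 37 °C/5% CO2, ONE-Glo was added and luciferase measured 30 min later.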
RORgamma inh: inhibitors of mouse ROR gamma transcriptional activity; hit rate 5.4% among 310,000; P51450; Potency, µM (series often up to 53.6 µM), without a hit: at the highest dose activity change, negative = inhibition, actives largely listed as inhibitors; Drosophila S2 Gal4-RORgamma UAS-luciferase reporter, 20 h; AID 2551; further: potency means the concentration at half of the fitted maximal effect; on the % scale 0 is the no-effect control and ±100 the full control effect; nearly all actives have a fitted effect of over 60% in size
Target sequence (P51450 whole entry, looked up, the tested form may be a part): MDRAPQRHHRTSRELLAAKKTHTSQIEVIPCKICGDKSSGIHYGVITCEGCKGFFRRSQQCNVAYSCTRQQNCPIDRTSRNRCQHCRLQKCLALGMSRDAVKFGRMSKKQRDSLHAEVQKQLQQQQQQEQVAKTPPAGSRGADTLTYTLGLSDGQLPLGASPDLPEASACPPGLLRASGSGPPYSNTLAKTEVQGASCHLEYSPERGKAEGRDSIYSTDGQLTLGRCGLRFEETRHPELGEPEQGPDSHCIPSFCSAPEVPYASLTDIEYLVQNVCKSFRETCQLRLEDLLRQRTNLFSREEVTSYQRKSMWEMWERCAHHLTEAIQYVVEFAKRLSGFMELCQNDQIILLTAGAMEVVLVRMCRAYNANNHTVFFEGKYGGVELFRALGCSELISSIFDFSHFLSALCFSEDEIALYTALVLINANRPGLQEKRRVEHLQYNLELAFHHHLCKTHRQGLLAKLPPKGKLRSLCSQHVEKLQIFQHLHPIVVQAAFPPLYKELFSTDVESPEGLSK
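Compounds are pin-transferred onto Drosophila Schneider cells expressing a copper-inducible Gal4–ROR gamma transactivation domain fusion. After 1 hr, copper sulfate is added to 700 uM final; luciferase is read 20 hr later.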
BRCA1 expr act: activators of BRCA1 expression; MCF7-BRCA1-FFLuc reporter, luminescence, 48 h; response scale: scaled: vehicle 0%, 10 µM genistein 100%; Potency, µM (titrated, usually from 46.1 µM), for the others: at the highest dose activation, most hits filed as activators; hit rate 1.1% among 380,000; further: potency means the concentration at half of the fitted maximal effect; nearly all actives have a fitted effect of over 80% in size
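Cells: MCF7-BRCA1-FFLuc, 2000/well. Exposure: 48 h, 37 °C, 5% CO2. Read: luminescence, 15 min post-substrate. Controls: genistein 10 microM (maximal activation), DMSO (neutral).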
An asterisk follows results filed as active; ? = inconclusive; · = no result shown; [ ] = another dose, or the depositor's remark. The list is not random: actives were taken first. Their share in the collection is about 7.6%. Unless noted, the call rests on the fitted dose curve; in most records, active means well fitted curve in the direction sought with a large enough effect; inconclusive means small, poorly fitted or top-dose-only effect, or another doubt; inactive means no such curve, though single readings can be large; an effect the other way counts as inactive or inconclusive.

SMILES	Gal4-VP16 FLuc	p53 reactivation	Giardia killer	ELG1 repair inh	RORgamma inh	BRCA1 expr act
Cn1c(SCC(=O)Nc2ccc(Cl)cn2)nnc1C1CC1	4%	?	-13	-2%	31%	26%
Cc1ccc(NCc2n[nH]c(=S)n2-c2ccccc2)cc1	-5%	17%	17	-1%	8.9µM*	5%
CN(CCCC1CCCC1)C(=O)CCc1nnc(-c2ccccc2)o1	-10%	23%	2	?	29%	?
O=C(NNC(=O)C1[C@H]2CCCC[C@@H]12)Nc1cccc2ccccc12 (some centres not stated)	3%	1%	17	26µM*	1%	12%
COc1ccc(S(=O)(=O)N(C(C)=O)c2ccc(OC(C)=O)c3ccccc23)cc1[N+](=O)[O-]	?	-34%	?	15µM*	?	-87%
CCOc1ccccc1N1CCN(c2ncnc3scc(-c4ccc(OC)cc4)c23)CC1	-1%	-1%	-2	15µM*	23%	-74%
Fc1ccc(Cc2cn3cc(-c4ccccc4)nc3s2)cc1	·	·	·	·	·	14%
CCOC(=O)C1CCCN(C(=S)Nc2ccc(Nc3ccccc3)cc2)C1 (configuration not stated)	2%	-3%	3	?	?	38%
CN(C)c1ncnc2c1ncn2-c1ccccc1	·	·	-10	·	·	11µM*
COC(=O)c1c(-c2ccc(Br)cc2)csc1NC(=O)Cc1ccc(OC)c(OC)c1	?	-6%	-3	18µM*	?	-59%
COc1cccc(NC(=O)Nc2ccc(Cc3ccncc3)cc2)c1	?	4%	-3	-7%	?	14%
CC1CCCN(C(=O)c2cc3c(-c4ccc(Cl)cc4)nn(C)c3s2)C1 (configuration not stated)	-13%	3%	5	?	?	-61%
CC1(C)CC(=O)C2=C(C1)N(c1ccccc1C#N)C(N)=C(C#N)C2c1cccs1 (configuration not stated)	-29%	-5%	-23	-10%	-34%	-71%
CCC(CC)c1nnc(NC(=O)[C@@H](NC(=O)c2cccc(C)c2)C(C)C)s1	16µM*	-3%	37	-3%	20µM*	3%
O=C1CC(c2ccccc2)Oc2cc(O)cc(O)c21 (configuration not stated)	22%	12%	8	?	-5%	51%
O=C(CNC(=O)c1ccccc1F)Nc1ccc2c(c1)OCO2	·	?	?	?	·	7.9µM*
O=C(COc1ccc(Br)cc1)Nc1ccncc1	?	3%	-1	-21%	-22%	12%
O=C(CSc1nc(C2CC2)nc2ccccc12)N1c2ccccc2Sc2ccc(C(F)(F)F)cc21	5%[0.365 µM]	-6%	-24	-2%	-7%	-45%
Cc1ccc(NC(=O)c2sc3nc(CCl)[nH]c(=O)c3c2C)c(C)c1	?	5%	-20	?	2%	11µM*
CCOC(=O)CN(C(=O)CN1CCC(n2nnc3cc(C)ccc32)CC1)c1ccccc1	-9%	-2%	2	?	2%	-19%
Cc1cc(C)c2sc(NC(=O)c3ccc([N+](=O)[O-])o3)nc2c1	10µM*	?	-81*	?	5µM*	-1%
FC(F)(F)c1ccccc1-c1nc(NCCN2CCOCC2)c2ccccc2n1	-8%	·	·	·	14%	·
Cc1ccsc1/C=N/NC(=O)CO	-5%	-1%	7	?	-17%	2%
N=c1oc2cc(O)ccc2cc1C(=O)Nc1ccc(F)cc1	7.1µM*	21%	-15	?	11µM*	1.6µM*
COc1ccc(CN=C2Nc3ccccc3CS2)cc1	-4%	10µM*	-11	?	0%	?
SMILES	Gal4-VP16 FLuc	p53 reactivation	Giardia killer	ELG1 repair inh	RORgamma inh	BRCA1 expr act
CCOC(=O)c1c(NC(=S)Nc2ccc(Cl)cc2)sc2c1CCN(C)C2	-12%	0%	8	15%	2%	-29%
O=C(N/N=C/c1c(F)cccc1Cl)c1cc(C2CC2)[nH]n1	?	?	-2	?	20%	11µM*
CCOCc1nnc(NC(=O)c2ccc(OC)cc2)s1	0%	?	-4	?	?	13µM*
CCOc1ccccc1OCC(=O)NC1CCCCC1	12%	1%	-5	-12%	-11%	-4%[1.84 µM]
CC(=O)c1cccc(OCc2cc(C(=O)N3C[C@H]4CC[C@H]3C4)no2)c1	7%	?	-3	?	20%	?
COc1cccc(C(=O)Nc2nnc(Cc3ccc(OC)c(OC)c3)s2)c1	-5%	1%	-13	-4%	-22%	-11%
S=c1nc(C2CCCCC2)n(-c2ccccc2)[nH]1	-4%	4%	-11	-26%	2.8µM*	-18%
CC1(C)CCC(=O)N2CC[C@H]3C[C@H](OC(=O)Nc4ccc5c(c4)OCO5)C[C@@H]1[C@H]32	?	·	31	?	?	11µM*
Cc1cc(N2CCN(C)CC2)ccc1NC(=O)c1c2c(nc3ccccc13)CCN(Cc1ccccc1)C2	11µM*	26%	-6	?	11µM*	-32%
COc1ccc(N(CCCN2C(=O)c3cccc4cccc(c34)C2=O)C(=O)c2cccc(OC)c2)cc1	3%	-4%	4	18µM*	-3%	-64%
COc1ccccc1Nc1nc(-c2ccc3c(c2)NC(=O)CO3)cs1	-20%	0%	8	?	25%	3%
Nc1ccccc1C(=O)CC(N)C(=O)O (configuration not stated)	28µM*	·	·	·	13µM*	·
CCCCCCOc1ccc(/C=C/C(=O)N2CCOCC2)cc1OC	-3%	-21%	4	?	9%	5%
O=C(NC(Nc1ncc(S(=O)(=O)c2ccc([N+](=O)[O-])cc2)s1)(C(F)(F)F)C(F)(F)F)c1ccc(Cl)cc1	11µM*	-2%	-4	?	?	-86%
O=c1[nH]c(-c2ccccn2)nc2sc(-c3ccccc3)cc12	1.4µM*	?	-3	?	0.32µM*	-5%
CC(/C=C/c1ccccc1)=N\NC(=O)c1ccc2c(c1)OCCO2	?	7%	6	3%	13µM*	4%
Cc1ccc(Nc2nc3ccccc3nc2-n2nc(C)cc2C)cc1	-3%	2%	1	21%	34%	2%
COc1ccc(CNC(=O)Cn2cccc2C(=O)c2ccccc2)cc1	15%	?	7	?	40%	11µM*
Cc1cc(NC(=O)CSc2nnc(CNC(=O)c3cccc(C(F)(F)F)c3)o2)no1	2%	16%	6	22%	-11%	0%
